The text below walks through data of PubChem BioAssay (NCATS).

Molecules are shown by their SMILES. Where “and” joins values, the source holds several entries; their conditions need not be identical. Equal values may be shown once. Records with an inconclusive call do not appear. Values without a mark were called inactive. Calls of active or inactive are those of the source. Unless noted, calls follow the shape of the full dose curve.

Assay [1] concerns the target Estrogen receptor (Homo sapiens) (UniProt P03372). Nature of the assay: qHTS assay for small molecule agonists of estrogen receptor alpha signaling (AID 588514). Also: nearly all actives have a fitted effect of over 70% in size. Also: potency is read from the fitted curve at half-maximal effect.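 As to activation: 0% = vehicle only and 100% = reference agonist.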 In outline: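 Reporter-gene assay. […] controls beta-lactamase in HEK 293 GripTite cells; after 18 hrs with compound, CCF4 substrate is added for 2 hrs and fluorescence is read.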
Background: Quantitative high-throughput screening tests each substance at several concentrations.

For assay [2], the target named is Androgen receptor (Homo sapiens) (UniProt P10275). Description: qHTS assay for small molecule agonists of androgen receptor signaling (AID 588515; active = well fitted curve in the direction sought with a large enough effect in the signal ratio, with a control signal flat; the % refers to the signal ratio; also: % is scaled to controls: 0 for no effect and ±100 for the full control effect). To be noted: AR-UAS-bla HEK293, beta-lactamase ratio, agonist 16 h; activation: hits give high values. In outline: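 EC50 and efficacy came from Hill fits of titrations (up to 92 uM) normalized to 30 nM R1881 as 100% and DMSO as 0%. Compound exposure was 16 h at 37 C on AR-UAS-bla HEK293 cells, with a 405/460/530 nm CCF4 fluorescence read.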
Androgen receptor (Homo sapiens), sequence (P10275 whole entry, looked up): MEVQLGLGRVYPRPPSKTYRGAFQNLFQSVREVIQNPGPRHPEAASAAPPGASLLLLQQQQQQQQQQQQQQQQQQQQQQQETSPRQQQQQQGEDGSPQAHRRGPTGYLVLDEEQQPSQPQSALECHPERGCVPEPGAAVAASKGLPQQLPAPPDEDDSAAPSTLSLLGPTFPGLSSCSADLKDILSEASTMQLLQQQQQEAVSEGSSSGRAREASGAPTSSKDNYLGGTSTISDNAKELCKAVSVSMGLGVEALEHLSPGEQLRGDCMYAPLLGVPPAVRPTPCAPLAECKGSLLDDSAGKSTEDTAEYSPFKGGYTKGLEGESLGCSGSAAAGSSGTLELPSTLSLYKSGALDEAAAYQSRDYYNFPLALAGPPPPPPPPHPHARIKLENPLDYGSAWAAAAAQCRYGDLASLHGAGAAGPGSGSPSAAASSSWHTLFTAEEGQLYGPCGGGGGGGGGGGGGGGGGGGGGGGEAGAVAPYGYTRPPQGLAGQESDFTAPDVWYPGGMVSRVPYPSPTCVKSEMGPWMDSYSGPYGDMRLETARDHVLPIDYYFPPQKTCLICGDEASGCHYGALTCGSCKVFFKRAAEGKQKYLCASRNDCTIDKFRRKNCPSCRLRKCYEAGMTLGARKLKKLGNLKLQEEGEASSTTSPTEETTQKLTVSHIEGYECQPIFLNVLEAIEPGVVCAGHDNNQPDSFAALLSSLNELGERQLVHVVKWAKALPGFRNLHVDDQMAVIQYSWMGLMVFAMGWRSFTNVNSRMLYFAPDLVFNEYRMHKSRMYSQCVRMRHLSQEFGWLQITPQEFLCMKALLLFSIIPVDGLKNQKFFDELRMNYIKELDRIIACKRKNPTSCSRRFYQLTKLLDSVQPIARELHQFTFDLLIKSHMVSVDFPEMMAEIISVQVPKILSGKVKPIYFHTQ

The target is the same in assay [3]. Description: qHTS assay for small molecule antagonists of androgen receptor signaling (AID 588516; active = well fitted curve in the direction sought with a large enough effect in the signal ratio, with a control signal flat, not every such curve was filed as active; the % refers to the signal ratio; also: % is scaled to controls: 0 for no effect and ±100 for the full control effect). In outline: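 AR-UAS-bla GripTite HEK 293 cells (2000/well) treated with compound titrations plus 10 nM R1881 for 16 h at 37C. Beta-lactamase read by CCF4 FRET (460/530 nm); IC50 from Hill fits, normalized to R1881 and DMSO control wells.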
Assay [4] addresses Bile acid receptor (Homo sapiens) (UniProt Q96RI1). Description: qHTS assay for small molecule antagonists of farnesoid X receptor signaling (AID 588526). Also: % is scaled to controls: 0 for no effect and ±100 for the full control effect. In outline:
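Antagonist mode: titrated compounds tested against chenodeoxycholic acid stimulation (normalized to 50 uM CDCA and DMSO) in GeneBLAzer HEK293T cells for 16 h. Beta-lactamase read by CCF4 fluorescence; IC50 from Hill fits.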

The target in assay [5] is Glucocorticoid receptor (Homo sapiens) (UniProt P04150). Description: qHTS assay for small molecule agonists of glucocorticoid receptor signaling (AID 588532; active = well fitted curve in the direction sought with a large enough effect in the signal ratio, with a control signal flat; the % refers to the signal ratio;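 also: 100% = dexamethasone at 0.1 µM and 0% = DMSO only wells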). To be noted: HeLa MMTV-bla, beta-lactamase ratio, agonist, 18 h; hits give high values; percent of dexamethasone control, DMSO zero. In outline: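 HeLa GRE-bla reporter cells; 18 h compound exposure at 37 C; 2 h CCF4 loading at room temperature; fluorescence at 460 and 530 nm; EC50 by Hill equation.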
Glucocorticoid receptor (Homo sapiens), sequence (P04150 whole entry, looked up): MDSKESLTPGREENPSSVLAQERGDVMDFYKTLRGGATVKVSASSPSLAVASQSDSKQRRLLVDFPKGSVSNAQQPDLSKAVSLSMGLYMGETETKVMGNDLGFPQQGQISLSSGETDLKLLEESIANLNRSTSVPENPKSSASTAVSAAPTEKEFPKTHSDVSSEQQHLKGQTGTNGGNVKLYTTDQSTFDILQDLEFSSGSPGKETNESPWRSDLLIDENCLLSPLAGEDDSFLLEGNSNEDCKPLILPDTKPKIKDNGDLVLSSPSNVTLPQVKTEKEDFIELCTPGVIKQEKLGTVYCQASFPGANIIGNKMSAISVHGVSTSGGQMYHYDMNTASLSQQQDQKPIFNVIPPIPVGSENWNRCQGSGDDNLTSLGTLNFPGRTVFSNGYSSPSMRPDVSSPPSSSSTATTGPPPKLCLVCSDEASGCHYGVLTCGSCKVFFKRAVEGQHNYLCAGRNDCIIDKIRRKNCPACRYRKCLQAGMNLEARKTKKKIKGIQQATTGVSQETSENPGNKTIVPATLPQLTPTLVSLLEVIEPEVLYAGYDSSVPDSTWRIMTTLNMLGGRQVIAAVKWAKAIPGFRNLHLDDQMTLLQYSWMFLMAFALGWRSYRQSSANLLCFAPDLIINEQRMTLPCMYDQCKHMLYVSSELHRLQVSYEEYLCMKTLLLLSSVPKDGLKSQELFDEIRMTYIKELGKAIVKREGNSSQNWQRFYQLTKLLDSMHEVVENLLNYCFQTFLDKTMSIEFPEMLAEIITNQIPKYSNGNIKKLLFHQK

The target is the same in assay [6]. Nature of the assay: qHTS assay for small molecule antagonists of glucocorticoid receptor signaling (AID 588533; active = well fitted inhibition curve with a large enough effect in the signal ratio, with a control signal flat, not every such curve was filed as active; the % refers to the signal ratio; also: % is scaled to controls: 0 for no effect and ±100 for the full control effect). In outline: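 Antagonist-mode qHTS: compound titrations added to GRE-bla HeLa cells, then dexamethasone 2 nM final; 18 h, 37 C. CCF4 FRET fluorescence normalized to dexamethasone and DMSO; IC50 from Hill fit.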
Assay [7] has as its target Peroxisome proliferator-activated receptor delta (Homo sapiens) (UniProt Q03181). Nature of the assay: qHTS assay for small molecule antagonists of peroxisome proliferator-activated receptor delta signaling (AID 588535; active = well fitted inhibition curve with a large enough effect in the signal ratio, with a control signal flat, not every such curve was filed as active; the % refers to the signal ratio). The method, boiled down:
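Cells were seeded at 4000 per well in assay medium containing 2% charcoal/dextran FBS and held 5 hrs at 37 C. Compounds were then added for 18 hrs. CCF4 substrate was applied for 2 hrs at room temperature before fluorescence reading.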

For assay [8], the target named is Thyroid hormone receptor beta (Homo sapiens) (UniProt P10828). Nature of the assay: qHTS assay for small molecule antagonists of thyroid hormone receptor beta signaling (AID 588547; active = well fitted inhibition curve with a large enough effect in the signal ratio, with a control signal flat, not every such curve was filed as active; the % refers to the signal ratio). To be noted: TR-UAS-bla HEK293, beta-lactamase ratio, antagonist mode, 18 h. In outline: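 TR-UAS-bla GripTite HEK293 cells in 2% charcoal/dextran FBS medium; compounds 0.59 nM to 92 uM with T3 at 0.4nM final, 18 h at 37 C. Beta-lactamase read by CCF4 fluorescence (460/530 nm); Hill fits gave IC50 and efficacy.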
Thyroid hormone receptor beta (Homo sapiens), sequence (P10828 whole entry, looked up): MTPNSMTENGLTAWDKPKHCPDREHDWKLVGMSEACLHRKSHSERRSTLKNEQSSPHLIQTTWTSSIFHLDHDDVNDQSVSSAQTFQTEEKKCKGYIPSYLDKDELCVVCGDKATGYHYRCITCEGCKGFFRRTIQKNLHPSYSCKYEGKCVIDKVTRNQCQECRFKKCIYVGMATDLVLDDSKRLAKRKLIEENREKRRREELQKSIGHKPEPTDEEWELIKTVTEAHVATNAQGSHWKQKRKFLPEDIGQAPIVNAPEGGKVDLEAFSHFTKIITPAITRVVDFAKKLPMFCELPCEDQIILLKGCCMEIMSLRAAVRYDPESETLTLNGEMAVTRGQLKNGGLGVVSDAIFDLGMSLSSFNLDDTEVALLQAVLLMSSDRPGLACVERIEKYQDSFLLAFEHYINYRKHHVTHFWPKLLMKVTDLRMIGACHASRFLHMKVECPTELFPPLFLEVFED

Assay [9] can be described thus: qHTS assay for small molecule agonists of the antioxidant response element (ARE) signaling pathway (AID 651741; active = well fitted activation curve with a large enough effect in the signal ratio; the % refers to the signal ratio; also: potency is read from the fitted curve at half-maximal effect; as to activation: % of control where 0% means no effect). The method, boiled down: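 HepG2 ARE-bla cells plated at 2,000 cells/well and incubated 5 h at 37 C/5% CO2 received 23 nL compound in DMSO. After 16 h at 37 C, LiveBLAzer B/G FRET substrate was applied for 2 h at room temperature and fluorescence read.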

For assay [10], the target named is Estrogen receptor (Homo sapiens) (UniProt P03372). Description: qHTS assay for small molecule antagonists of estrogen receptor alpha signaling (AID 588513; active = well fitted curve in the direction sought with a large enough effect in the signal ratio, with a control signal flat, not every such curve was filed as active; the % refers to the signal ratio; also: potency is read from the fitted curve at half-maximal effect). In outline:
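ER-alpha-UAS-bla GripTite HEK 293 cells in 2% charcoal/dextran-treated FBS medium; compounds titrated (1:2, duplicate), then stimulated with 0.5 nM 17-beta-estradiol for 18 h at 37C. CCF4 beta-lactamase fluorescence; Hill-fit IC50 and efficacy.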

Bile acid receptor (Homo sapiens), sequence (Q96RI1 whole entry, looked up): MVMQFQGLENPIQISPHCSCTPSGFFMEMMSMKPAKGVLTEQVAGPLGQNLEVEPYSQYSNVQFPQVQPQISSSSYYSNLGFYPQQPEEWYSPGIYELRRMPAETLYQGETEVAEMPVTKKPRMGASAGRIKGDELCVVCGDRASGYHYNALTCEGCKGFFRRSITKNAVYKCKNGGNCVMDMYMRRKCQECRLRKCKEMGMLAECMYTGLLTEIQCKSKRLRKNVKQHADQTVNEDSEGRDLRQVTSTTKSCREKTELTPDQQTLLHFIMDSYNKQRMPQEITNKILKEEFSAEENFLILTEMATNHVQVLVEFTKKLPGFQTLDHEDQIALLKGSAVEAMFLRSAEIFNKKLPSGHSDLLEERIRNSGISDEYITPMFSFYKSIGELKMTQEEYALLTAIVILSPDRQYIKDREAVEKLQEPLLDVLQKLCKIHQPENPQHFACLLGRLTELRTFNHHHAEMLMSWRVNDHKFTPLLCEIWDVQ
Estrogen receptor (Homo sapiens), sequence (P03372 whole entry, looked up): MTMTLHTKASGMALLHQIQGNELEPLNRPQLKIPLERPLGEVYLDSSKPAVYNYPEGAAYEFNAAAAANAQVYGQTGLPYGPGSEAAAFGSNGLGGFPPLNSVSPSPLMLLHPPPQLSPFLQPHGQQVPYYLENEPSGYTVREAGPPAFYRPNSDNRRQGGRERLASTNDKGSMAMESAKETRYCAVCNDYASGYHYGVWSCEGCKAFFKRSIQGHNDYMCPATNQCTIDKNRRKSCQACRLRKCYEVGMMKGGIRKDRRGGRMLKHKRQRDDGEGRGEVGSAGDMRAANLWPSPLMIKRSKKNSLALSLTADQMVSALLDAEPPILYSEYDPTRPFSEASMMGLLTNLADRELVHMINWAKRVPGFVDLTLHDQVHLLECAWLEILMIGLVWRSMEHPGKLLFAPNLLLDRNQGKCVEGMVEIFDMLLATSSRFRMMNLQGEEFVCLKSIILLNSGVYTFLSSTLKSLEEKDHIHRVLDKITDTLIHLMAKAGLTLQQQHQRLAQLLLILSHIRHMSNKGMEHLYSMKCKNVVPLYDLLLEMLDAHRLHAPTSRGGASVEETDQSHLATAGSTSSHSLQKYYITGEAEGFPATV
Peroxisome proliferator-activated receptor delta (Homo sapiens), sequence (Q03181 whole entry, looked up): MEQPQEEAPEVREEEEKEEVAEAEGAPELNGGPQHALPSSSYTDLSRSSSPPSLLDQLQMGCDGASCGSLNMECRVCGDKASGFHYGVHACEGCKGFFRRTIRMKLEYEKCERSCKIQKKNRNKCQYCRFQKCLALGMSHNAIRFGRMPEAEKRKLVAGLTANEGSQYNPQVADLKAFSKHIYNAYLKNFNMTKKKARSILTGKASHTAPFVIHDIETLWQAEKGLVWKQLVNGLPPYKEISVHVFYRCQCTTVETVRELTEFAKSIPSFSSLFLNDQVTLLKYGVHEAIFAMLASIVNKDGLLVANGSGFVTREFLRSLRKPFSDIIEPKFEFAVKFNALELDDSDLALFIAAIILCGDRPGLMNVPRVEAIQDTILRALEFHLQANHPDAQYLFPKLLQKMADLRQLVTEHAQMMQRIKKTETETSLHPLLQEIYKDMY

Turning to `CC1COCc2cc3c(cc21)C(C)(C)C(C)C3(C)C` (stereo not drawn), the Potency in assay [1] is 11.2 µM (active). The activation in assay [2] is 12.8%; in [5], 13.9%. Moreover, the outcome in assay [3] was inactive. In addition, the Potency entry in [4], in assay [6], in assay [7] and in assay [9] was “inactive” in each case. Further, in [8], the activity change % (negative = inhibition) is 0.269%.
Turning to `O=[N+]([O-])c1ccc2c(c1)Cc1ccccc1-2`, the Potency result in assay [10], in assay [6] and in assay [7] was “inactive” each time. In addition, in assay [5], the activation was -0.149%.
`CC(=O)Nc1ccc(N=Nc2cc(C)ccc2O)cc1`: the Potency result in assay [1], in [6] and in assay [7] was “inactive” in each case. Besides, the figures for the activation in assay [2] and in assay [5] were -4.42% and -3.33%, respectively. Further, the compound was classed as inactive in assay [3]. In assay [9], the Potency is 17.2 µM (active).
Take `CN(C)c1nc(=O)n(C2CCC(O)CC2)c(=O)n1C` (stereo not drawn): the Potency entry in assay [1], in [4], in assay [6], in [7] and in [9] was “inactive” in each case. Also, the activation in [2] is 6.02%; in assay [5], 6.12%. In assay [3], the call was inactive.
For the compound `CC1(C)C(=O)NC(=O)N1CO`, the Potency result in [10], in [6] and in assay [7] was “inactive” in each case. Moreover, the activation in assay [5] is -5.05%.
Take `CSc1ccc(Cl)cc1`: the Potency result in assay [1], in [4], in assay [6], in [7] and in [9] was “inactive” each time. The activation in assay [2] is -7.93%; in [5], -2.12%. The result in [3] was inactive.
Regarding `CO/N=C1\C[C@]2(C[C@@H]3C[C@@H](C/C=C(\C)C[C@@H](C)/C=C/C=C4\CO[C@@H]5[C@H](O)C(C)=C[C@@H](C(=O)O3)[C@]45O)O2)O[C@H](/C(C)=C/C(C)C)[C@H]1C`, in assay [10], the Potency was 7.94 µM [inhibitor] (active).
As to `C=C(C)C(=O)OCCC[Si](OC)(OC)OC`, the Potency entry in [10], in assay [6], in assay [7] and in assay [9] was “inactive” each time. Also, the activity change % (negative = inhibition) in assay [8] was 2.39%.
`CCCCCCCCC(=O)O`: the Potency result in assay [10], in assay [6] and in [7] was “inactive” in each case. In addition, in [5], the activation was 1.63%. Besides, the activity change % (negative = inhibition) in [8] was 3.07%.
For the compound `CCC(C)(C)C1CCC(O)CC1` (stereo not drawn), the Potency result in assay [10], in assay [7] and in [9] was “inactive” in each case. In addition, the activity change % (negative = inhibition) in assay [8] was -5.82%.
`c1ccc(B(c2ccccc2)c2ccccc2)cc1`: the Potency entry in assay [1], in assay [4], in [6] and in assay [7] was “inactive” throughout. Also, the activation in assay [5] was -5.17%.
Regarding `Cl[Si](Cl)(Cl)c1ccccc1`, the Potency result in [1], in assay [4], in assay [7] and in assay [9] was “inactive” throughout. Also, the activation is 7.73% in assay [2] and 5.43% in assay [5]. Further, the compound was classed as inactive in [3].
For `O=C(O)C(Oc1ccc(Cl)cc1)Oc1ccc(Cl)cc1`, the Potency entry in assay [1], in assay [4], in [6], in [7] and in assay [9] was “inactive” throughout. For the same compound, the figures for the activation in assay [2] and in assay [5] were -5.73% and -6.89%, respectively. For the same compound, the result in assay [3] was inactive. Moreover, in assay [8], the activity change % (negative = inhibition) was -5.07%.
For the compound `FC(F)(F)c1ccc(Cl)c(Cl)c1`, the Potency entry in assay [1], in assay [6] and in [7] was “inactive” in each case. The activation in assay [2] was 6.47%; in [5], -1.21%. In addition, the outcome in [3] was inactive.
For `CN=C(N)NCC1CCOC1` (stereo not drawn), the Potency entry in assay [1], in assay [4], in assay [6] and in [7] was “inactive” in each case. The activation in assay [2] is 2.67%; in assay [5], -0.0864% and -2.61%. Also, the activity change % (negative = inhibition) in assay [8] is -7.34%. Also, in assay [9], the Potency is 21.7 µM (active).
Take `CC(C)=CCC[C@@H](C)[C@H]1CC[C@@]2(C)C3=C(CC[C@]12C)[C@@]1(C)CC[C@H](O)C(C)(C)[C@@H]1CC3`: the Potency result in assay [1], in [4], in assay [6], in assay [7] and in assay [9] was “inactive” in each case. The activation in assay [2] is 6.85%; in [5] it was 8.87%. In addition, the activity change % (negative = inhibition) in assay [8] was -4.34%.
For `CC(C)CCCCCOC(=O)CS`, the Potency result in assay [10], in assay [6] and in [9] was “inactive” in each case. Further, the activation in assay [5] was 5.28%. Moreover, in [8], the activity change % (negative = inhibition) is -8.58%.
`CCCCOC(=O)[C@@H](C)Oc1ccc(Oc2ccc(C(F)(F)F)cn2)cc1`: the Potency result in assay [1], in [4], in [6], in assay [7] and in [9] was “inactive” each time. Also, the activation in [5] is -9.59%. The activity change % (negative = inhibition) in assay [8] is 6.28% and 7.31%.
With `C/C=C/C/C=C\CCCCCCCCOC(C)=O`, the Potency result in assay [1], in assay [4], in assay [7] and in assay [9] was “inactive” in each case. The activity change % (negative = inhibition) in assay [8] is -5.4%.
With `CCCN(CCC)c1c([N+](=O)[O-])cc(C(F)(F)F)c(N)c1[N+](=O)[O-]`, the Potency entry in assay [1] and in assay [4] was “inactive” throughout. The activation in [5] was -4.44%.
Regarding `COC(=O)C1CCC(C(=O)OC)CC1` (stereo not drawn), the Potency result in assay [1], in assay [4], in assay [7] and in assay [9] was “inactive” in each case.
With `C[Si]1(C)O[Si](C)(C)O[Si](C)(C)O[Si](C)(C)O1`, the Potency result in [1], in assay [4] and in assay [9] was “inactive” each time. Moreover, the activity change % (negative = inhibition) in assay [8] was 11%.
`O=C=NCCCCCCN=C=O`: the Potency entry in assay [1], in assay [7] and in assay [9] was “inactive” throughout.
For `BrC1CCC(Br)C(Br)CCC(Br)C(Br)CCC1Br` (stereo not drawn), the activation in assay [2] was -5.15%; in assay [5], -5.02%. Besides, in assay [3], the call was inactive. For the same compound, the Potency entry in assay [4], in [6], in assay [7] and in [9] was “inactive” in each case. Besides, the activity change % (negative = inhibition) in [8] was 9.02%.
Consider `O=c1n(CCO)c(=O)n(CCO)c(=O)n1CCO`, for which the Potency result in [1], in [4] and in assay [7] was “inactive” throughout. In addition, in [9], the Potency is 30.6 µM (active).
In the case of `CCCCN(CCCC)CCCCCCN(CCCC)CCCC`, the Potency entry in assay [1], in [7] and in assay [9] was “inactive” in each case. Further, the activity change % (negative = inhibition) in [8] was 10%.
On to `C=C[Si](C)(C)O[Si](C)(C)C=C`, for which the Potency entry in assay [1], in assay [6] and in assay [9] was “inactive” throughout.
